From PubChem BioAssay
For part of these data: Entries with a potency or affinity are not part of this list. Activity calls are given as the source filed them. Unless noted, how the calls were made is not given here.

Tests used:
[1] = antimalarial activity against Dd2 strain (AID 2302;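 active means growth inhibition above 50% at the single 2 µM test dose, taken to imply half-maximal potency below 2 µM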;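 further: 0% = DMSO untreated growth and 100% = chloroquine plus artemisinin killed control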); conditions: P. falciparum Dd2 in RBCs, LDH growth readout, 72 h; at 2 µM; hits give high values
[2] = human hepatoma cell viability loss – ATP luminescence, cytotoxicity control for P. falciparum antimalarial project, primary screen (AID 2303;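 active means inhibition above 50%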;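 further: 0% = DMSO wells and 100% = digitonin-killed cells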); conditions: HepG2 viability, 24-48 h, at 10 µM, hits give high values
[3] = biological target: L-lactate dehydrogenase (Plasmodium falciparum (isolate CDC / Honduras)) (UniProt Q27743); assay: PfLDH activity inhibition – cell lysate, 3D7 strain, counter-screen for P. falciparum growth inhibition project (AID 2304);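 further: 0% = vehicle and 100% = reference inhibitor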; conditions: P. falciparum 3D7 crude extract, LDH APAD/NBT absorbance; at 2 µM; hits give high values
L-lactate dehydrogenase (Plasmodium falciparum (isolate CDC / Honduras)), sequence (Q27743 whole entry, looked up): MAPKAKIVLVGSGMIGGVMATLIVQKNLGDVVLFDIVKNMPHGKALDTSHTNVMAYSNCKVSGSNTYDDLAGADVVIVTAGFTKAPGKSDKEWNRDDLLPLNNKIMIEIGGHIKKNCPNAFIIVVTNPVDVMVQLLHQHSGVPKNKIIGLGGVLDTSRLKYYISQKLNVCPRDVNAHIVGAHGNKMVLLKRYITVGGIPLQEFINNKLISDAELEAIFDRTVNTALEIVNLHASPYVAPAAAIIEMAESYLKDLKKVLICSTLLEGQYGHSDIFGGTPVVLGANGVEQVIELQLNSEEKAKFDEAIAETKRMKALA

[4] = inhibition of 3D7 malaria parasite growth – strain 3D7 (AID 2306);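 further: 0% = DMSO wells and 100% = chloroquine plus artemisinin control wells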; conditions: P. falciparum 3D7 erythrocytic growth, LDH absorbance, 72 h; at 2 µM; hits give high values
[5] = biological target: Calcium-dependent protein kinase 1 (Plasmodium falciparum (isolate 3D7)) (UniProt P62344); assay: PfCDPK1 kinase inhibitors, biochemical, TCAMS library (AID 1159585; cut-off not given, nearly all actives have IC50 up to about 0.98 µM;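 further: inhibitors leave more ATP so luminescence rises with inhibition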); conditions: recombinant PfCDPK1, Kinase-Glo ATP depletion luminescence
Calcium-dependent protein kinase 1 (Plasmodium falciparum (isolate 3D7)), sequence (P62344 whole entry, looked up): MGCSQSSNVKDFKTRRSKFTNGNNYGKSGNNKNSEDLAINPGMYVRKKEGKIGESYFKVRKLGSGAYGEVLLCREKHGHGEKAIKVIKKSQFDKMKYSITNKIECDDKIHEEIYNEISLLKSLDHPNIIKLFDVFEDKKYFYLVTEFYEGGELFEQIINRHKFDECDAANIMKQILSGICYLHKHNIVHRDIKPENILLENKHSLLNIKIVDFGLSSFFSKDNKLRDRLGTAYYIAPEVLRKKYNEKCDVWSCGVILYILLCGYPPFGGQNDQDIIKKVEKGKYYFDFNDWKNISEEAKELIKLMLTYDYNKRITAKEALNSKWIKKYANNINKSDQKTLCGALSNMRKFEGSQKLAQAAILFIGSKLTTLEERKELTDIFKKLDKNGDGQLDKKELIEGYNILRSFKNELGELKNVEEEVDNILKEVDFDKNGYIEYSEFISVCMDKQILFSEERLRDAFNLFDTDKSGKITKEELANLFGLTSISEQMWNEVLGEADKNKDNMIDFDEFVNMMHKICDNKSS

[6] = biological target: Plasmodium falciparum protein kinase 6 (PK6, PF3D7_1337100) (UniProt Q8IDW1); assay: PfPK6 kinase inhibitors, biochemical, TCAMS library (AID 1159586); conditions: recombinant PfPK6, Kinase-Glo ATP depletion luminescence
Plasmodium falciparum protein kinase 6 (PK6, PF3D7_1337100), sequence (Q8IDW1 1-305): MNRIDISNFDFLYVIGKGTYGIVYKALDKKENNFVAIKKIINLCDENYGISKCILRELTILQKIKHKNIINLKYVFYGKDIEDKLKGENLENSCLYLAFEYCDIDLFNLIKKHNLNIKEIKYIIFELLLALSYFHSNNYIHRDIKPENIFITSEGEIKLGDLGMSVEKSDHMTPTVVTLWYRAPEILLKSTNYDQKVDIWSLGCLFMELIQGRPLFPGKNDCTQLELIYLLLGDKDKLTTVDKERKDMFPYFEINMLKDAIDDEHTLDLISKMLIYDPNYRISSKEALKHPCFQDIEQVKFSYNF

[7] = biological target: Protein kinase 7 (PK7), Plasmodium falciparum 3D7 (PF3D7_0213400) (UniProt Q7YTF7); assay: inhibition of Plasmodium PK7 catalytic activity – biochemical, TCAMS antimalarial set, Kinase-Glo luminescence (AID 1159587); conditions: recombinant PfPK7, Kinase-Glo ATP depletion luminescence
Protein kinase 7 (PK7), Plasmodium falciparum 3D7 (PF3D7_0213400), sequence (Q7YTF7 1-343): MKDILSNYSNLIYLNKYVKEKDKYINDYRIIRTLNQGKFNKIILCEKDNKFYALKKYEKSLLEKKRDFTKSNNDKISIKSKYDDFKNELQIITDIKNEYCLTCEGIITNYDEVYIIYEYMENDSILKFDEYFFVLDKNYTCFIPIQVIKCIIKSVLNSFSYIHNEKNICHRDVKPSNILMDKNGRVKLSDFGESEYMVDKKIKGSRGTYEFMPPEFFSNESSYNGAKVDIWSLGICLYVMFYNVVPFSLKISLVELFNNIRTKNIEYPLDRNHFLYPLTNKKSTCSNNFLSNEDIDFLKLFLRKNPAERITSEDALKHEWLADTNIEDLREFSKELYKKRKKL

[8] = biological target: Calcium-dependent protein kinase 4 (Plasmodium falciparum (isolate 3D7)) (UniProt Q8IBS5); assay: PfCDPK4 kinase inhibitors, biochemical, TCAMS library (AID 1159588; cut-off not given, nearly all actives have IC50 up to about 0.91 µM); conditions: recombinant PfCDPK4, Kinase-Glo ATP depletion luminescence
Calcium-dependent protein kinase 4 (Plasmodium falciparum (isolate 3D7)), sequence (Q8IBS5 whole entry, looked up): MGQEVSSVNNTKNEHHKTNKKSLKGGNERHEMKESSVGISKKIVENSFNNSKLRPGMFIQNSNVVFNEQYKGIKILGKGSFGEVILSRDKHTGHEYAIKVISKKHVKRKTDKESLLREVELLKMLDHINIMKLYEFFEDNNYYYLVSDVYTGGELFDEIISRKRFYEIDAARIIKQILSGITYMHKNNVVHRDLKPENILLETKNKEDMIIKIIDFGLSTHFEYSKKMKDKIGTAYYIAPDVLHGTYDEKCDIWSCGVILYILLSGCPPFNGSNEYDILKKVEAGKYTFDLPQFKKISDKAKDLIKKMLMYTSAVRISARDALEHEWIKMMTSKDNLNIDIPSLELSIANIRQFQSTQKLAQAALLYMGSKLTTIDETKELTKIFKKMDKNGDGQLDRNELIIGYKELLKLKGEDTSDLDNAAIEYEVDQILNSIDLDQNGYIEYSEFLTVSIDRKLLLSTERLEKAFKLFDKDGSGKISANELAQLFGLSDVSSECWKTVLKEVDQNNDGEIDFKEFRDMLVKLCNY

COc1ccc(NC(=O)[C@H](Cc2ccccc2)Nc2cc(C)nc(NCCc3cccs3)n2)cc1
inactive: inhibition [2] 12% | inhibition [3] -2% | outcome [5] | outcome [6] | outcome [7] | outcome [8]
active: growth inhibition [1] 83% | growth inhibition [4] 100%

C(=Cc1ccccc1)C=NNc1ccnc2ccccc12
inactive: inhibition [2] 24% | inhibition [3] 5% | outcome [5] | outcome [6] | outcome [7] | outcome [8]
active: growth inhibition [1] 100% | growth inhibition [4] 100%

Cc1cccc2[nH]c(-c3ccc(-c4ccc(C(=O)NCCN5CCCC5)cc4)cc3)nc12
inactive: inhibition [2] 25% | inhibition [3] 3% | outcome [5] | outcome [6] | outcome [7] | outcome [8]
active: growth inhibition [1] 77% | growth inhibition [4] 101%

CNC(=O)/C=C/c1cc(NC(=O)Nc2cc(C)nc3c(F)cccc23)ccc1OC
inactive: inhibition [2] -3% | inhibition [3] 2% | outcome [5] | outcome [6] | outcome [7] | outcome [8]
active: growth inhibition [1] 70% | growth inhibition [4] 98%

CCCNC(=O)c1cncc(-c2ccc(CNC(CC)c3ccccc3)cc2)c1 (configuration not stated)
active: growth inhibition [4] 92%
inactive: growth inhibition [1] 1% | inhibition [2] 20% | inhibition [3] 0% | outcome [5] | outcome [6] | outcome [7] | outcome [8]

CCNC(C)(C)CN(Cc1ccc(-c2ccc(C(F)(F)F)cc2)cc1)C(=O)Cn1c(CCc2cccc(F)c2F)nc(=O)c2ccccc21
inactive: inhibition [2] 47% | inhibition [3] -7% | outcome [5] | outcome [6] | outcome [7] | outcome [8]
active: growth inhibition [1] 70% | growth inhibition [4] 97%

CCN(CC)CCON=Cc1cc(C)c2[nH]c3ccc(OCc4ccccc4)cc3c2c1C
active: growth inhibition [4] 98%
inactive: growth inhibition [1] 29% | inhibition [2] 29% | inhibition [3] 1% | outcome [5] | outcome [6] | outcome [7] | outcome [8]

c1cc(-c2ccc(CN3CCCC3)cc2)cc(-c2nc3ccccc3[nH]2)c1
active: growth inhibition [1] 52% | growth inhibition [4] 100%
inactive: inhibition [2] 25% | inhibition [3] 0% | outcome [5] | outcome [6] | outcome [7] | outcome [8]

O=S(=O)(c1c(Cl)cc(Cl)cc1Cl)N1CCCCC(c2ccc(F)c(F)c2)=N1
inactive: inhibition [2] 5% | inhibition [3] -1% | outcome [5] | outcome [6] | outcome [7] | outcome [8]
active: growth inhibition [1] 65% | growth inhibition [4] 87%

N#Cc1cccc(NC(=O)Nc2ccc3c(c2)CN(Cc2c[nH]c4ncccc24)C3)c1
inactive: growth inhibition [1] 12% | inhibition [2] 0% | inhibition [3] 5% | outcome [5] | outcome [6] | outcome [7] | outcome [8]
active: growth inhibition [4] 99%

CN(C)CCN(C)C(=O)c1cc(-c2ccncc2)c(-c2ccc(Cl)c(O)c2)o1
active: growth inhibition [4] 97%
inactive: growth inhibition [1] 34% | inhibition [2] -11% | inhibition [3] 0% | outcome [5] | outcome [6] | outcome [7] | outcome [8]

Cc1cc(-c2cccc(CNC3CCN(C)CC3)c2)ccc1S(=O)(=O)NCCc1ccccn1
active: growth inhibition [1] 72% | growth inhibition [4] 97%
inactive: inhibition [2] 22% | inhibition [3] 2% | outcome [5] | outcome [6] | outcome [7] | outcome [8]

CC(C)CNCc1cccc(-c2ccccc2CNC2CCN(Cc3ccccc3)CC2)c1
active: growth inhibition [4] 100%
inactive: growth inhibition [1] 39% | inhibition [2] 25% | inhibition [3] -6% | outcome [5] | outcome [6] | outcome [7] | outcome [8]

Cc1ccc(S(=O)(=O)n2nccc2-c2c(-c3ccc(Cl)cc3)noc2C)cc1
inactive: inhibition [2] -1% | inhibition [3] -2% | outcome [5] | outcome [6] | outcome [7] | outcome [8]
active: growth inhibition [1] 97% | growth inhibition [4] 97%

Cc1ccc(C(CC(=O)Nc2nccs2)c2ccc(OC(C)C)cc2)cc1 (configuration not stated)
inactive: inhibition [2] 5% | inhibition [3] 3% | outcome [5] | outcome [6] | outcome [7] | outcome [8]
active: growth inhibition [1] 90% | growth inhibition [4] 94%

CC(C)(C(=O)NCCC1CCN(CCCCCNC(=O)/C=C/c2ccc(Cl)c(Cl)c2)CC1)c1ccc(Cl)cc1
inactive: growth inhibition [1] 33% | inhibition [3] -2% | outcome [5] | outcome [6] | outcome [7] | outcome [8]
active: inhibition [2] 92% | growth inhibition [4] 89%

COc1ccc(-c2cc(C(F)(F)F)n3ncc(C(=O)Nc4cc(C)ccc4O)c3n2)cc1OC
inactive: inhibition [2] 2% | inhibition [3] 0% | outcome [5] | outcome [6] | outcome [7] | outcome [8]
active: growth inhibition [1] 100% | growth inhibition [4] 100%

COc1ccc2nccc([C@@H](O)CN3CCC(NCc4cnc5c(c4)NC(=O)CS5)CC3)c2c1
inactive: growth inhibition [1] 29% | inhibition [2] -15% | inhibition [3] 0% | outcome [5] | outcome [6] | outcome [7] | outcome [8]
active: growth inhibition [4] 87%

CCCCCNc1ccnc2cc(Cl)ccc12
active: growth inhibition [1] 99% | growth inhibition [4] 97%
inactive: inhibition [2] 12% | inhibition [3] -2% | outcome [5] | outcome [6] | outcome [7] | outcome [8]

CC(=O)Nc1ccc(C(=O)Nc2cccc(-c3ccc(-c4nc5ccc(F)cc5[nH]4)s3)c2)cn1
inactive: inhibition [2] 33% | inhibition [3] 3% | outcome [5] | outcome [6] | outcome [7] | outcome [8]
active: growth inhibition [1] 97% | growth inhibition [4] 101%

CCN(CC)CCN(Cc1ccc(-c2ccc(C(F)(F)F)cc2)cc1)C(=O)Cn1c(CCc2ccc(F)c(F)c2F)nc(=O)c2ccc(F)cc21
active: growth inhibition [4] 98%
inactive: growth inhibition [1] 46% | inhibition [2] 19% | inhibition [3] -1% | outcome [5] | outcome [6] | outcome [7] | outcome [8]

O=C(Nc1ccsc1)Nc1cccc(-c2cccc(-c3nc4ccc(F)cc4[nH]3)c2)c1
active: growth inhibition [4] 100%
inactive: growth inhibition [1] 41% | inhibition [2] 46% | inhibition [3] 2% | outcome [5] | outcome [6] | outcome [7] | outcome [8]

CCOc1cc(C)ccc1C1CCN(CCCCNC(=O)c2nc(-c3ccc(C(F)(F)F)cc3)[nH]c2C)CC1
active: growth inhibition [1] 98% | growth inhibition [4] 100%
inactive: inhibition [2] 30% | inhibition [3] -5% | outcome [5] | outcome [6] | outcome [7] | outcome [8]

Cn1c(-c2ccccc2)cc2c3c(N)nc(N)nc3ccc21
active: growth inhibition [4] 100%
inactive: growth inhibition [1] 30% | inhibition [2] 27% | inhibition [3] -2% | outcome [5] | outcome [6] | outcome [7] | outcome [8]

Cc1ccc(NC(=O)c2ccc(Cl)cc2)cc1-c1ccc(C(=O)Nc2ccncc2)cc1
inactive: growth inhibition [1] 5% | inhibition [2] 36% | inhibition [3] 3% | outcome [5] | outcome [6] | outcome [7] | outcome [8]
active: growth inhibition [4] 98%

CCc1cc(-c2onc(C(F)(F)F)c2-c2ccccc2)c(O)cc1OC
inactive: inhibition [2] 16% | inhibition [3] -2% | outcome [5] | outcome [6] | outcome [7] | outcome [8]
active: growth inhibition [1] 73% | growth inhibition [4] 98%

COc1ccccc1CN1CCC(CNC(=O)c2cc(-c3cccc(C(F)(F)F)c3)cs2)C1 (configuration not stated)
inactive: growth inhibition [1] 1% | inhibition [2] 25% | inhibition [3] 4% | outcome [5] | outcome [6] | outcome [7] | outcome [8]
active: growth inhibition [4] 84%

Cn1ccnc1-c1nc2ccccn2c1NCC(=O)Nc1ccccc1N1CCCCC1
inactive: inhibition [2] 16% | inhibition [3] -7% | outcome [5] | outcome [6] | outcome [7] | outcome [8]
active: growth inhibition [1] 57% | growth inhibition [4] 85%

CC(=O)Oc1c(C(=O)C2CCC(C(C)(C)C)CC2)c(OC(C)=O)c2ccccc2c1OC(C)=O (configuration not stated)
inactive: inhibition [2] 9% | inhibition [3] 2% | outcome [5] | outcome [6] | outcome [7] | outcome [8]
active: growth inhibition [1] 96% | growth inhibition [4] 96%

COc1cccc(C(=O)Nc2ccc(Nc3nc(C)cc(N(C)C)n3)cc2)c1OC
active: growth inhibition [4] 90%
inactive: growth inhibition [1] 9% | inhibition [2] -10% | inhibition [3] -3% | outcome [5] | outcome [6] | outcome [7] | outcome [8]

CCN1CCN(c2cc(C)c3cc(NC(=O)c4cccc([N+](=O)[O-])c4)ccc3n2)CC1
inactive: inhibition [3] -3% | outcome [5] | outcome [6] | outcome [7] | outcome [8]
active: growth inhibition [1] 73% | inhibition [2] 74% | growth inhibition [4] 99%

Cc1c(F)cc(C(=O)NC2CC2)cc1-c1ccc2c(cnn2S(=O)(=O)c2ccc(F)c(F)c2)c1
inactive: inhibition [2] 49% | inhibition [3] -2% | outcome [5] | outcome [6] | outcome [7] | outcome [8]
active: growth inhibition [1] 76% | growth inhibition [4] 91%

COc1cccc2cc(C(=O)N[C@@H](CC(C)C)C(=O)N[C@H](/C=N/N3CCOC3=O)CC(C)C)oc12
inactive: inhibition [2] 4% | inhibition [3] -2% | outcome [5] | outcome [6] | outcome [7] | outcome [8]
active: growth inhibition [1] 72% | growth inhibition [4] 90%

c1cc2nc(CCCc3nc4ccc(C5=N[C@H]6CCCC[C@H]6N5)cc4[nH]3)[nH]c2cc1C1=N[C@@H]2CCCC[C@@H]2N1
active: growth inhibition [1] 84% | growth inhibition [4] 85%
inactive: inhibition [2] 10% | inhibition [3] -2% | outcome [5] | outcome [6] | outcome [7] | outcome [8]

Fc1cccc(C=NNc2ccnc3ccc(C(F)(F)F)cc23)c1
active: growth inhibition [1] 97% | growth inhibition [4] 100%
inactive: inhibition [2] -2% | inhibition [3] -4% | outcome [5] | outcome [6] | outcome [7] | outcome [8]

Cc1c(C)c2c(c(C)c1O)CCC(C)(CCC(=O)O)O2 (configuration not stated)
inactive: growth inhibition [1] -4% | inhibition [2] 8% | inhibition [3] 0% | outcome [5] | outcome [6] | outcome [7] | outcome [8]
active: growth inhibition [4] 96%

COc1ccc(C(=O)NCCCCN2CCC(c3ccc4c(c3OC)CCCC4)CC2)cc1-c1ccc(C(F)(F)F)cc1
active: growth inhibition [1] 56% | inhibition [2] 67% | growth inhibition [4] 100%
inactive: inhibition [3] 5% | outcome [5] | outcome [6] | outcome [7] | outcome [8]

Cc1cccc(C)c1CNc1cccc(-c2nc(C)c(C)[nH]2)c1
inactive: growth inhibition [1] 44% | inhibition [3] -3% | outcome [5] | outcome [6] | outcome [7] | outcome [8]
active: inhibition [2] 58% | growth inhibition [4] 99%

CCCCCCCCCCS(=O)(=O)N[C@H](COCc1cccc(Oc2ccccc2)c1)COP(=O)(O)OC
active: growth inhibition [4] 87%
inactive: growth inhibition [1] -3% | inhibition [2] -1% | inhibition [3] -8% | outcome [5] | outcome [6] | outcome [7] | outcome [8]
